# Reference: PubChem BioAssay AID743286 (National Center for Advancing Translational Sciences (NCATS), 2014)
# About 340 (31%) of roughly 1,100 compounds were called active. Inconclusive results (about 40%) are left out. Calls follow the shape of the dose curve; as a rule, active = well fitted inhibition curve with a large enough effect; inconclusive = small, poorly fitted or top-dose-only effect; inactive = flat fitted curve, though single readings scatter. A selection follows.
# Biological target: Phosphatidylinositol 5-phosphate 4-kinase type-2 alpha (Homo sapiens) (UniProt P48426)
# Experiment: qHTS for Inhibitors of PI5P4K: Confirmation in Primary Assay; also: nearly all actives have a fitted effect of over 65% in size
# Conditions: PI5P4Kalpha enzyme, ADP-Glo luminescence, 60 min; series mostly up to 76.9 µM; activity change, negative = inhibition: at the top concentration
# Source text: In addition to finding PI5P, we discovered the type II phosphatidylinositol 5-phosphate 4-kinase (PI5P4K) family (alpha, beta, gamma isoforms) that catalyze the conversion of PI5P to PI(4,5)P2. Alternatively, PI(4,5)P2 can also be synthesized through phosphatidylinositol-4-phosphate (PI4P) by the type I phosphatidylinositol 4-phosphate 5-kinases (PI4P5K). These PI5P4K enzymes therefore represent one way by which cells can regulate endogenous PI5P levels and play important roles in insulin signaling and in stress responses. […] A qHTS PI5P4K-alpha ADP-Glo assay was developed to identify specific modulators of human PI5P4K, phosphatidylinositol-5-phosphate 4-kinase (Type II PIPK). This assay was screened against the MLSMR containing ~400,000 small molecules (PubChem AID 652105). To confirm that the hits were not interacting with the detection enzyme system, a 1536-well counterscreen against the ADP-Glo kit (Promega) was utilized, as described in Davis et al., 2013 [1]. Davis et al., PLoS One. 2013;8(1):e54127. NIH Chemical Genomics Center [NCGC] NIH Molecular Libraries Probe Centers Network [MLPCN] MLPCN Grant: MH096575 Assay Submitter (PI): Atsuo Sasaki, Beth Israel Deaconess Medical Center
# 2 microL of PI5P4Kalpha/substrate buffer (columns 1-2, 5-48) are dispensed into Greiner white solid bottom 1536-well assay plates; column 3 receives only PI5P4Kalpha buffer as 0x substrate controls; column 4 receives only substrate buffer as 0x PI5P4Kalpha controls. Final assay buffer consists of 0.038 M HEPES pH 7.4, 0.28 mM EGTA, 0.1% CHAPS, and 5% DMSO (final concentration). Compounds are then transferred via Kalypsys pin tool equipped with 1536-pin array (10 nL slotted pins, V&P Scientific, San Diego, CA). Following addition of compound, 1 microL of ATP (5 microM final concentration, all columns) is added to initiate the reaction. ATP is diluted in an assay buffer consisting of 0.02 M HEPES pH 7.4, 60 mM MgCl2, 15 microM ATP, and 0.1% CHAPS. The plates are then incubated at room temperature for 60 minutes. ADP-Glo reagent 1 is added (2 microL) and plates incubated for 45 minutes, before ADP-Glo reagent 2 (4 microL) is added and plates incubated for 30 minutes. They are then transferred to a ViewLux high-throughput CCD imager (PerkinElmer) wherein single end-point measurements of luminescence are acquired using a clear filter.
# % is scaled to controls: 0 for no effect and ±100 for the full control effect; potency is read from the fitted curve at half-maximal effect.
# Chain of Phosphatidylinositol 5-phosphate 4-kinase type-2 alpha (Homo sapiens) (P48426 whole entry, looked up): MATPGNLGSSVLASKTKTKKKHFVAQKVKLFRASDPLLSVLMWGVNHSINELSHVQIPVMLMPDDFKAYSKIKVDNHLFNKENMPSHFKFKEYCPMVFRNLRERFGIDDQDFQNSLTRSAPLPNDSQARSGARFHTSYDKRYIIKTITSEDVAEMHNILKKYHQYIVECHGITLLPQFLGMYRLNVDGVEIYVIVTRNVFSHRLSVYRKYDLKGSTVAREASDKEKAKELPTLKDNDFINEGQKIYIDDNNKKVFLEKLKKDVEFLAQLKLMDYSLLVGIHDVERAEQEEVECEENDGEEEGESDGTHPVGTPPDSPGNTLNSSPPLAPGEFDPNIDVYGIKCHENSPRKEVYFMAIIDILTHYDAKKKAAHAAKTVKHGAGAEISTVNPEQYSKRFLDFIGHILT
Compound,"activity change, negative = inhibition",Potency
COCCCNC(=O)c1ccc2c(=O)n(CC3CCCO3)c(=S)[nH]c2c1 (stereo not drawn),-8.52% (inactive),–
O=C(O)c1ccc(Cl)c(S(=O)(=O)Nc2ccc3[nH]c(=O)[nH]c3c2)c1,-19.7% (inactive),–
O=C(c1ccc(F)cc1)c1cc2ccc(O)cc2oc1=O,–,10 µM (active)
O=C(NC1CCCC1)C(c1ccncc1)N(C(=O)c1csnn1)c1ccccc1F (stereo not drawn),2.88% (inactive),–
COc1cc(C(=O)Nc2scc(-c3ccc(C)cc3)c2C(=O)O)cc(OC)c1OC,–,3.55 µM (active)
COC(=O)c1ccccc1NC(=O)CN1CCC(n2nnc3cc(C(F)(F)F)ccc32)CC1,-0.603% (inactive),–
O=C(O)c1cccc(NC(=O)c2cn(-c3ccccc3)nc2-c2cc3ccccc3o2)c1,–,14.1 µM (active)
COc1ccc(Cl)cc1S(=O)(=O)NCCCn1ccnc1,15.4% (inactive),–
O=C(Nc1nc(-c2ccco2)cs1)c1ccccc1,-26.7% (inactive),–
O=C(NCc1cc([N+](=O)[O-])ccc1O)c1cccc(NS(=O)(=O)c2ccccc2)c1,–,14.1 µM (active)
COc1ccccc1N1CCN(C(=O)c2ccc(C(C)(C)C)cc2)CC1,0.452% (inactive),–
Cc1ccc(-c2csc(NS(=O)(=O)c3cccc(F)c3)n2)o1,–,11.2 µM (active)
COc1ccc2c([N+](=O)[O-])c(Cl)[nH]c2c1,–,10 µM (active)
Cc1sc2ncn(CC(=O)N3CCC(C(N)=O)CC3)c(=O)c2c1S(=O)(=O)N1CC(C)CC(C)C1 (stereo not drawn),-2.16% (inactive),–
Cc1cc(-c2nc3c4c5c(sc4[nH]c(=O)n3n2)CCC5)c(C)o1,–,15.8 µM (active)
CC(=O)N1CCN(S(=O)(=O)c2cccc(C(=O)Nc3ccc(F)c(F)c3)c2)CC1,1.67% (inactive),–
O=S(=O)(O)c1cc(O)c2cc(Nc3ccccc3)ccc2c1,–,2 µM (active)
CCOc1ccc(CC(=O)Nc2sc(Cc3ccccc3)c(C)c2C(N)=O)cc1OCC,-12.1% (inactive),–
Cc1cccc(NC(c2ccc(O)cc2)c2ccc3ccc(C)nc3c2O)n1 (stereo not drawn),–,22.4 µM (active)
CCN(CC)C(=O)c1[nH]cnc1C(=O)Nc1ccc(OC)cc1,-2.48% (inactive),–
CCOc1ccc(Cl)cc1S(=O)(=O)n1cnc2ccccc21,11% (inactive),–
CCOC(=O)Nc1ccc(NCc2ccc(F)cc2)nc1N,–,31.6 µM (active)
O=C(Nc1ccc(-c2nc3ncccc3o2)cc1)c1ccco1,-14.4% (inactive),–
COc1ccc(-c2nnn(CC(=O)N(CC(=O)NC3CCCC3)c3ccccc3)n2)cc1OC,0.286% (inactive),–
COc1ccc2nc(SCC(=O)N3CCN(c4ccc(F)cc4)CC3)c(C#N)cc2c1,2.87% (inactive),–
O=C(Nc1cccc2cccnc12)c1csc(COCCO)n1,-0.498% (inactive),–
CC(=O)c1ccc(NC(=O)c2noc3c2CCC3)cc1,–,35.5 µM (active)

Compound,"activity change, negative = inhibition",Potency
Nc1cc(-c2ccncc2)c[nH]c1=O,-15.9% (inactive),–
c1coc(-c2ccc3nncn3c2)c1,–,15.8 µM (active)
O=C(Cc1ccc(S(=O)(=O)N2CCOCC2)s1)Nc1nc2c(s1)CCCC2,–,14.1 µM (active)
CCCn1c(N)c(N(CCOC)C(=O)c2cc(-c3ccco3)nc3ccccc23)c(=O)[nH]c1=O,-19% (inactive),–
Nc1sc2c(c1C(=O)c1ccccc1)CCCC2,-22.2% (inactive),–
CCOC(=O)C1=C(N)N(c2ccccc2)C(=O)C1,-3.07% (inactive),–
CN(Cc1cn(-c2ccccc2)nc1-c1cc2ccccc2o1)C(=O)CCC(=O)O,-2.59% (inactive),–
Cc1cc2nc(-c3ccco3)c(Cc3cccc(F)c3)n2c(C)c1Br,–,6.31 µM (active)
Cc1ccc(-c2cc3c(n2-c2ccc(C(=O)O)cc2)CCCC3=O)cc1,–,15.8 µM (active)
CCn1nc(CC(=O)Nc2nnc(CC(=O)N3CCOCC3)s2)c2ccccc2c1=O,-0.277% (inactive),–
Cc1ccn2c(NC3CCCC3)c(-c3cccs3)nc2c1,6.53% (inactive),–
Cc1cccc(C)c1NC(=O)C(c1ccccc1)n1c(=O)c(-c2ccco2)nc2ccccc21 (stereo not drawn),-24.1% (inactive),–
CC(NC(=O)c1ccnn1C)C1CCCO1 (stereo not drawn),7.18% (inactive),–
O=C(Cc1cccs1)N(CC1CCCO1)C1(C(=O)NC2CCCCC2)CCCCC1 (stereo not drawn),1.04% (inactive),–
Cc1sc2ncnc(NC(C)C(=O)O)c2c1C (stereo not drawn),–,3.98 µM (active)
COc1ccc(S(=O)(=O)Nc2ccc3c(c2)CCC3)cc1,4.59% (inactive),–
Cc1ccc(CNC(=O)c2ccc(-n3cccc3)cc2)cc1,–,12.6 µM (active)
Cc1cc(NC(=O)CN2CCN(C)CC2)no1,-28% (inactive),–
CCCCC1=CC2=C(c3ccco3)C(=O)C(C)(OC(=O)c3ccc(OC)cc3)C(=O)C2=CN1Cc1ccccc1 (stereo not drawn),-20% (inactive),–
Cc1ccc([N+](=O)[O-])cc1Nc1nc(N2CCOCC2)nc(N2CCOCC2)n1,2.38% (inactive),–
COc1ccc(OC)c(NC(=O)COC(=O)c2cc3c(s2)CCC3)c1,–,12.6 µM (active)
N#CC1=C2SCN(c3ccc(F)cc3)CN2C(=O)CC1c1cccc(F)c1 (stereo not drawn),–,20 µM (active)
c1ccc2c(OCCCCN3CCOCC3)cccc2c1,-1.13% (inactive),–
NC(=O)C1CCN(c2cc(Cl)nc(N)n2)CC1,-5.15% (inactive),–
COc1ccccc1Nc1ccc2c(O)cc(S(=O)(=O)O)cc2c1,–,3.16 µM (active)
Nc1nc(Nc2ccccc2F)sc1C(=O)c1ccccc1,–,14.1 µM (active)
